Laboratory results published in the supplement of paper PMC6555819.

Experiments:
Experiment in all cases: PBM binding z-score (relative to random genomic background probes); higher = stronger binding; sequences stand for … in GC…GCGATTGACAGCGTAGAATGAAGG
[1] = tested on: FXR:RXRa (NR concentration 270 nM, RXRa partner concentration 90 nM)
Procedure, shortened: (§1)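 Regression normalization was applied to scanned fluorescence from custom Agilent 4×180K protein-binding microarrays. Before scanning, arrays were incubated 1 h with ligand-free nuclear receptor dimers, and binding was detected with antibodies against each partner (one per run). Binding z-scores use the random background probes as reference.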

[2] = tested on: LXRa:RXRa (NR concentration 270 nM, RXRa partner concentration 90 nM)
Procedure, shortened: as §1

[3] = tested on: LXRa homodimer (NR concentration 270 nM)
Procedure, shortened: as §1

[4] = tested on: LXRb:RXRa (NR concentration 270 nM, RXRa partner concentration 90 nM)
Procedure, shortened: as §1

[5] = tested on: LXRb homodimer (NR concentration 270 nM)
Procedure, shortened: as §1

[6] = tested on: PPARa:RXRa (NR concentration 270 nM, RXRa partner concentration 90 nM)
Procedure, shortened: as §1

[7] = tested on: PPARg:RXRa (NR concentration 180 nM, RXRa partner concentration 90 nM)
Procedure, shortened: as §1

[8] = tested on: PPARg:RXRa 270nM:90nM, anti-RXR (NR concentration 270 nM, RXRa partner concentration 90 nM)
Procedure, shortened: as §1

[9] = tested on: PPARg:RXRa 30nM:10nM, anti-RXR (NR concentration 30 nM, RXRa partner concentration 10 nM)
Procedure, shortened: as §1

[10] = tested on: PPARg:RXRa 90nM:30nM, anti-RXR (NR concentration 90 nM, RXRa partner concentration 30 nM)
Procedure, shortened: as §1

[11] = tested on: PPARg:RXRa DBDmut IVT, anti-RXR (DBD mutation: RXRa K156A/R161A, NR concentration 270 nM, RXRa partner concentration 90 nM)
Procedure, shortened: as §1

[12] = tested on: PPARg:RXRa IVT, anti-PPARg (NR concentration 270 nM, RXRa partner concentration 90 nM)
Procedure, shortened: as §1

[13] = tested on: PPARg DBDmut:RXRa IVT, anti-PPARg (DBD mutation: PPARg1 K132A/R137A, NR concentration 270 nM, RXRa partner concentration 90 nM)
Procedure, shortened: as §1

[14] = tested on: PPARg DBDmut IVT, anti-PPARg (DBD mutation: PPARg1 K132A/R137A, NR concentration 270 nM)
Procedure, shortened: as §1

[15] = tested on: PPARg homodimer (NR concentration 180 nM)
Procedure, shortened: as §1

[16] = tested on: PXR:RXRa (NR concentration 270 nM, RXRa partner concentration 90 nM)
Procedure, shortened: as §1

[17] = tested on: PXR homodimer (NR concentration 270 nM)
Procedure, shortened: as §1

[18] = tested on: RARa:RXR (NR concentration 270 nM, RXRa partner concentration 90 nM)
Procedure, shortened: as §1

[19] = tested on: RARa homodimer (NR concentration 270 nM)
Procedure, shortened: as §1

[20] = tested on: RARb:RXRa (NR concentration 270 nM, RXRa partner concentration 90 nM)
Procedure, shortened: as §1

Sequence | PBM binding z-score [1] | PBM binding z-score [2] | PBM binding z-score [3] | PBM binding z-score [4] | PBM binding z-score [5] | PBM binding z-score [6] | PBM binding z-score [7] | PBM binding z-score [8] | PBM binding z-score [9] | PBM binding z-score [10] | PBM binding z-score [11] | PBM binding z-score [12] | PBM binding z-score [13] | PBM binding z-score [14] | PBM binding z-score [15] | PBM binding z-score [16] | PBM binding z-score [17] | PBM binding z-score [18] | PBM binding z-score [19] | PBM binding z-score [20]
CCAGACAGGTGAAAGGTAACTCTGTCTGGTACGC | 0.257 | 1.07 | -0.318 | 0.89 | -0.274 | 3.45 | 5.57 | 6.03 | 4.71 | 5.8 | 2.33 | 3.16 | 0.131 | -0.269 | 0.283 | 1.16 | -0.171 | 2.16 | -0.0874 | 1.24
TCTGCGAGGTCAACGATGGTCAGCTAATCTGCTA | 6.96 | 5.84 | 1.07 | 4.75 | 1.01 | 5.65 | 5.8 | 6.12 | 3.37 | 4.91 | 3.66 | 4.67 | 0.567 | 1.25 | 3.27 | 5.4 | 1.03 | 5.37 | 0.126 | 5.18
TCGAGTAGGTTATGGGCATTCAGAATGGCGTCGA | -0.455 | 0.186 | -0.538 | -0.2 | -1.18 | 0.825 | 0.399 | 1.47 | 0.906 | 1.13 | 1.95 | 1.36 | -0.529 | -0.999 | 0.0273 | -0.316 | -0.754 | -0.148 | -0.374 | 0.453
CGTCCAAGTTCATAGGAGGTCAGTGAAGACAGAT | 5.25 | 6.43 | 3.8 | 4.3 | 0.586 | 3.83 | 1.6 | 2.43 | 0.744 | 1.47 | 0.698 | 1.81 | 0.494 | 0.544 | 3.04 | 6.14 | 9.37 | 4.07 | 1.68 | 4.14
TCTAGCAGGCCAGAGGATCACTCAAGAGGTACGG | -0.551 | -0.271 | -0.763 | -0.773 | -1.43 | -0.206 | 0.826 | 1.2 | 1.53 | 1.43 | 0.493 | -0.268 | -0.802 | -1.11 | -1.15 | -0.557 | -0.932 | -0.354 | -1.38 | -0.18
AATACAGGGTCATCGTAGGCTAGAGTACGCACAG | 7.1 | 6.2 | 2.25 | 4.59 | 1.4 | 6 | 6.55 | 5.9 | 2.52 | 4.76 | 3.07 | 3.89 | 1.38 | 0.798 | 1.99 | 4.52 | 0.956 | 4.85 | 1.03 | 4.33
TCATATAGGTAAAGGTGAGAGTCGAACGATATGA | 0.752 | 0.731 | -0.322 | 1.01 | -0.291 | 2.5 | 3.11 | 4.06 | 4.06 | 3.83 | 4.15 | 4 | 1.24 | 1.62 | 0.906 | 0.649 | 0.0264 | 1.29 | 0.387 | 1.69
AGTCAACGTTCACTAGGTAACGTAAGATTCAGCT | -0.243 | -0.0638 | -0.401 | -0.00739 | 0.00206 | 0.525 | 0.874 | 0.511 | 0.121 | 0.475 | 2.07 | 2.83 | 0.496 | 0.783 | -0.0596 | -0.163 | -0.41 | -0.184 | -0.305 | 0.64
GGAACGAGGGCAAAGTTGATAGGATCTGTCGACG | 1.38 | 1.05 | -0.433 | 0.86 | -0.537 | 4.22 | 6.9 | 6.73 | 5.71 | 6.95 | 3.81 | 4.2 | 0.474 | -0.389 | 0.743 | 1.31 | 0.619 | 1.58 | 0.0143 | 2.41
TCTCGGCGGACACGAAGGTCAGAGCTTTCCAGAG | 0.592 | 0.668 | 0.198 | 0.454 | -1.37 | 1.5 | 0.0295 | 1.04 | 1.16 | 1.08 | 0.413 | 0.291 | -0.613 | -1.55 | 0.53 | 1.09 | -0.42 | 1.09 | -0.212 | 2.45
TAGCCTGGGTCATGCGGGCCAGTATAGTGTCGGC | 3.19 | 1.79 | -0.665 | 1.03 | -0.444 | 3.4 | 2.12 | 2.48 | 0.16 | 1.54 | 0.519 | 2.76 | -0.229 | 0.545 | 0.758 | 1.64 | -0.615 | 2.42 | -0.605 | 3.18
TCATATAGGTAAGCAGGTGAAAGTCCGTAAGTTA | 0.125 | 0.178 | -0.0439 | 0.39 | -0.523 | 1.74 | 2.16 | 3.14 | 3.46 | 3.36 | 4.03 | 3.94 | 0.357 | 0.715 | 0.516 | 0.257 | 0.129 | 0.662 | 0.214 | 0.318
CAAACTAGGTCACCGGAAGGTCAAAGGCCGCATG | 6.24 | 5.81 | 4.23 | 5.17 | 1.01 | 6.34 | 9.9 | 7.75 | 6.27 | 7.97 | 8.46 | 8.84 | 4.26 | 3.71 | 5.53 | 5.83 | 1.1 | 7.5 | 1.75 | 5.35
GCTCGGAGGACACGGTCAGAGCTTTGTCCGTAGA | -0.337 | -0.705 | -0.568 | -0.918 | -1.3 | -0.523 | -0.859 | -0.893 | -1.3 | -1.06 | -0.213 | -0.07 | -1.69 | -1.2 | -0.679 | -0.581 | -1.34 | -0.541 | -1.26 | 2.09
TGTATTAGTTGATTAGGGCAACCGAAACAGCGGA | 0.242 | 0.0777 | 0.397 | 0.234 | 1.3 | 0.484 | 0.304 | 0.782 | 0.748 | 0.794 | 0.222 | 1.62 | 1.15 | 1.19 | 1.28 | -0.072 | 0.169 | 0.311 | 1.53 | 0.862
ATATGTATGTTATCGGGTCATTCAGTTTGCGCAT | 1.97 | 2.23 | 0.86 | 2.38 | 1.09 | 3.32 | 2.67 | 2.71 | 0.938 | 2.09 | 4.28 | 4.3 | 1.17 | 1.83 | 1.39 | 3.37 | 6.74 | 2.59 | 1.05 | 1.98
CCGAGTGGGGCATAAGGTTACCATAAGCCAGCCC | 0.498 | 1.86 | -0.512 | 0.83 | -1.04 | 2.05 | 2.19 | 3.09 | 1.06 | 2.66 | 2.28 | 2.81 | -1.47 | -1.33 | 0.587 | 0.569 | -0.243 | 1.27 | -0.802 | 1.35
TAGCCTAGGTCATTCAGGGACCAGTATAGAAAGC | 4.75 | 3.39 | 0.547 | 2.25 | 0.504 | 3.62 | 2.01 | 2.24 | 0.478 | 1.37 | 0.873 | 2.72 | 0.102 | -0.132 | 0.904 | 1.67 | -0.229 | 2.18 | -0.017 | 3.57
TCTGCTAGGTCAACGCTGGTCAGCTAATCTGCTA | 3.47 | 3.1 | -0.234 | 1.74 | -0.356 | 3.27 | 2.09 | 3.24 | 1.85 | 2.54 | 4.5 | 4.5 | 0.648 | 0.00924 | 1.34 | 2 | -1.26 | 2.35 | -1.41 | 4.16
